This note sets out measurements from PubChem BioAssay AID1076 (NMMLSC, 2008).

The source made the active and inactive calls.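 How the source made its calls: active means cell event count below 40, meaning activity score above 60 where score is 100 minus count; inactive means the rest.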

The nature of this experiment: cytotoxicity in LNCaP prostate cells – cell-based, cell event count, single point, cytotoxicity control for prostate differentiation activator project, confirmation (AID 1076).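 Further: counts scatter-gated live cells after medium removal discards detached dead cells.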 To be noted: LNCaP cell loss, flow cytometry event count, 4 d, stronger effect = lower value. (In general: In flow cytometry, cells or beads pass a laser one at a time.)

Consider `CCN(CC)CCNC(=O)c1nn(-c2ccc(C)cc2)c(=O)c2c1c1ccccc1n2C`, for which the cell event count is, setting by setting: (at 100 µM) 18 (inactive); (event count, at 10 µM) 136.

`Cc1cccc(N2CCN(C(=O)CCNC(=O)Cn3ccc4ccccc4c3=O)CC2)c1C`: the cell event count is 8 (inactive) (at 100 µM) and 246 (event count, at 10 µM).

For `CCOC(=O)C1CCN(c2nc3ccccc3nc2C(C#N)C(=O)OCCOC)CC1` (stereo unspecified), the cell event count (at 100 µM) was 17 (inactive) and the cell event count (event count, at 10 µM) turned out to be 108.

For the molecule `CCOC(=O)N1CCN(C(=O)C2CCCN(Cc3nc(-c4ccc(Cl)cc4)oc3C)C2)CC1` (stereo unspecified), the cell event count runs as follows: (at 100 µM) 10 (inactive); (event count, at 10 µM) 126.

As for `O=C(O)C1CCCCC1C(=O)Nc1cnn(Cc2ccccc2)c1` (stereo unspecified), the cell event count was 42 (inactive) (at 100 µM) and 66.5 (event count, at 10 µM).

With `Cc1oc(-c2ccc(Cl)cc2)nc1CN1CCC(C(=O)N2CCN(Cc3ccccc3)CC2)CC1`, the cell event count reads like this: (at 100 µM) 3 (inactive); (event count, at 10 µM) 224.

In the case of `Cn1cc(CNC(=O)C2c3ccccc3Oc3ccccc32)cn1`, the cell event count was 465 (inactive) (at 100 µM) and 217 (event count, at 10 µM).

For `CCn1c(=O)cc(OCC(=O)NCCCN2CCN(c3cccc(Cl)c3)CC2)c2ccccc21`, the cell event count (at 100 µM) is 20 (inactive) and the cell event count (event count, at 10 µM) came to 307.

Regarding `Cc1ccc(C)c(N2CCN(CCCNC(=O)Cn3cc4c(n3)CCCCC4)CC2)c1`, the cell event count was 3 (active) (at 100 µM) and 53.5 (event count, at 10 µM).

As to `COc1ccc(NC(=O)NCCCN2CCN(c3cc(C)ccc3C)CC2)cc1`, the cell event count is 1 (inactive) (at 100 µM) and 102 (event count, at 10 µM).

For `O=c1cc(N2CCc3ccccc3C2)[nH]c(=O)n1C1CCCCC1`, the cell event count reads like this: (at 100 µM) 143 (inactive); (event count, at 10 µM) 76.5.

In the case of `CCOC(=O)c1ccccc1NC(=O)Cn1c(-c2nonc2N)nc2ccccc21`, the cell event count reads like this: (at 100 µM) 72 (inactive); (event count, at 10 µM) 122.

In the case of `COc1ccc(-c2cc(C(F)(F)F)nc(N3CCN(Cc4ccccc4)CC3)n2)cc1OC`, the cell event count is 152 (inactive) (at 100 µM) and 376 (event count, at 10 µM).
